Assay results published in PubChem BioAssay (Tox21).
Results filed as inconclusive are left out. Activity calls are given as the source filed them. Unless noted, calls follow the shape of the dose curve; as a rule, active = well fitted curve in the direction sought with a large enough effect in the repeat runs; inconclusive = weak or mixed curves; inactive = no such curve, though single readings can be large; an effect the other way counts as inactive or inconclusive.

Experiments:
[1] = qHTS assay to identify small molecule agonists of the androgen receptor (AR) signaling pathway in the presence of an antagonist - cell viability counter screen (AID 1259379); also: series mostly up to about 92 µM; nearly all actives have a fitted effect of over 25% in size
How it was run: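 MDA-kb2 human breast carcinoma cells (stable MMTV-luciferase, AR/GR responsive) were seeded 3,000 cells/well, pre-incubated 5 hr at 37C without CO2, then given 3.0uM nilutamide and compounds at 15 concentrations for 16 hr. Viability was read by CellTiter-Fluor fluorescence.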

[2] = qHTS assay to identify small molecule agonists of the estrogen receptor beta (ER-beta) signaling pathway - cell viability counter screen (AID 1259380); also: nearly all actives have a fitted effect of over 30% in size
How it was run: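 ER-beta-UAS-bla HEK293T cells in medium with 2% charcoal-stripped FBS were preincubated 6 hr at 37C, dosed with compound in DMSO for 16 hr, then after the bla read, CellTiter-Glo was added for 30 min at room temperature; luminescence recorded.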

[3] = target: Androgen receptor (Homo sapiens) (UniProt P10275); experiment: qHTS assay to identify small molecule agonists of the androgen receptor (AR) signaling pathway in the presence of an antagonist (AID 1259381; calls by dose curve; also: nearly all actives have a fitted effect of over 15% in size)
Androgen receptor (Homo sapiens), sequence (P10275 whole entry, looked up): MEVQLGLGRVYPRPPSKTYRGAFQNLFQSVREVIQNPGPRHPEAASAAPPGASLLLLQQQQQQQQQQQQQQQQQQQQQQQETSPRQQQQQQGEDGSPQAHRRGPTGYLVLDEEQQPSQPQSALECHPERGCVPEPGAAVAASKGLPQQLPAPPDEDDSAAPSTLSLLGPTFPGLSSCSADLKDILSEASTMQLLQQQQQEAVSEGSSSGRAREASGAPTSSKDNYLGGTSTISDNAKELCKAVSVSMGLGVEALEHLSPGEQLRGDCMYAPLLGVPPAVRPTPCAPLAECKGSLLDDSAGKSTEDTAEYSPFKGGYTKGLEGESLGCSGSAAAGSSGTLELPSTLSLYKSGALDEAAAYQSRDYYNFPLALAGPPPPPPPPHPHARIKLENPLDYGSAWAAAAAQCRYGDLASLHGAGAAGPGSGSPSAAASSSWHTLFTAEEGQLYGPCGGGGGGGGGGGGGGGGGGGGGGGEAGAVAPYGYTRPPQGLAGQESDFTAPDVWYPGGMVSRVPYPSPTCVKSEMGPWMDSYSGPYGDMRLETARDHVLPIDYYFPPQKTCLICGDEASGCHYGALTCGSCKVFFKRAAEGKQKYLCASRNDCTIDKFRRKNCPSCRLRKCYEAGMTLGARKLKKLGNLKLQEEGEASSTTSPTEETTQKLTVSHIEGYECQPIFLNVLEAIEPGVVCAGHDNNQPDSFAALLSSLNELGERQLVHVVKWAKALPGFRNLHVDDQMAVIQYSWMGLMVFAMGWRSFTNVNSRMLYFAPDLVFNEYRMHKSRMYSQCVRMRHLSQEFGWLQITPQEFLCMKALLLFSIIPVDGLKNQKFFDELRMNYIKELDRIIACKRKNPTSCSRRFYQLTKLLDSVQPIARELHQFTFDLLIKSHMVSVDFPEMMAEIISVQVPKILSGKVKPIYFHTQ
How it was run: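 MDA-kb2 human breast carcinoma cells carrying an MMTV-luciferase reporter (AR- and GR-responsive) were treated with compounds at 15 concentrations plus 3.0uM final nilutamide for 16hr at 37C without CO2; luminescence was read after ONE-Glo addition.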

[4] = qHTS assay to identify small molecule antagonists of the estrogen receptor beta (ER-beta) signaling pathway - cell viability counter screen (AID 1259382);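 also: HEK293T cells carrying ER-beta-UAS-bla reporter stimulated with estradiol; series mostly up to about 92 µM; nearly all actives have a fitted effect of over 55% in size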
How it was run: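 ER-beta-UAS-bla HEK293T cells (2,000/well, 2% charcoal-stripped FBS) were pre-incubated 6 hr at 37C, then given compound plus 1nM final 17-beta-estradiol for 16 hr. Viability was read in the same wells by CellTiter-Glo luminescence after 30 min at room temperature.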

[5] = target: Estrogen receptor (Homo sapiens) (UniProt P03372); experiment: qHTS assay to identify small molecule agonists of the estrogen receptor alpha (ER-alpha) signaling pathway in the presence of an antagonist (AID 1259383; calls by dose curve; also: top concentration of the series differs between compounds; nearly all actives have a fitted effect of over 15% in size)
Estrogen receptor (Homo sapiens), sequence (P03372 whole entry, looked up): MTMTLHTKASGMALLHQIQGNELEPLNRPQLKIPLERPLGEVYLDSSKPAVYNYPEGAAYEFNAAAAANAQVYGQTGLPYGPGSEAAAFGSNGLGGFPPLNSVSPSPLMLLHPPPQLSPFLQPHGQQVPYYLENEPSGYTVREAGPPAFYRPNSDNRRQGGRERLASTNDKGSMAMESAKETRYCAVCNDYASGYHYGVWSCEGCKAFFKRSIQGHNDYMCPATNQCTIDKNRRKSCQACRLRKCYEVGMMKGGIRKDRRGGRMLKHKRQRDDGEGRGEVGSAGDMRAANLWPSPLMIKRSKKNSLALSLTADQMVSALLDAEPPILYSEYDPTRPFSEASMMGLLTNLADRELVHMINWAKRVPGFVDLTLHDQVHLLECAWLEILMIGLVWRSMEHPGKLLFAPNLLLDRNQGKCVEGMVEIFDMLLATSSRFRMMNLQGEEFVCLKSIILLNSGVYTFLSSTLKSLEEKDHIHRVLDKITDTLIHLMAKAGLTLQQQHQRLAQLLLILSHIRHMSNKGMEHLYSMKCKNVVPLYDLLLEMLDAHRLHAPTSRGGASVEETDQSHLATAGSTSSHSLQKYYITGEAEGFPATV
How it was run: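 VM7Luc4E2 cells (endogenous full-length ER-alpha, 4×ERE-luciferase) were precultured 5 days in phenol red-free medium with 10% charcoal-stripped FBS, given 10.0nM ICI-182,780 (final), then treated with compounds at 15 concentrations for 22hr at 37C; luminescence read with ONE-Glo.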

[6] = qHTS assay to identify small molecule agonists or antagonists of the thyroid stimulating hormone receptor (TSHR) signaling pathway - wild type cell line counter screen (AID 1259384; calls by dose curve)
How it was run: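 Wild-type HEK293 cells were plated 18 h at 37 C/5% CO2, pin-dosed with compound plus Ro20-1724 medium, held 30 min at room temperature, then given cAMP-d2 and anti-cAMP-cryptate; fluorescence was read after 1 h. Fifteen concentrations, triplicate.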

[7] = target: Thyrotropin receptor (Homo sapiens) (UniProt P16473); experiment: qHTS assay to identify small molecule antagonists of the thyroid stimulating hormone receptor (TSHR) signaling pathway (AID 1259385; calls by dose curve; also: nearly all actives have a fitted effect of over 20% in size)
Thyrotropin receptor (Homo sapiens), sequence (P16473 whole entry, looked up): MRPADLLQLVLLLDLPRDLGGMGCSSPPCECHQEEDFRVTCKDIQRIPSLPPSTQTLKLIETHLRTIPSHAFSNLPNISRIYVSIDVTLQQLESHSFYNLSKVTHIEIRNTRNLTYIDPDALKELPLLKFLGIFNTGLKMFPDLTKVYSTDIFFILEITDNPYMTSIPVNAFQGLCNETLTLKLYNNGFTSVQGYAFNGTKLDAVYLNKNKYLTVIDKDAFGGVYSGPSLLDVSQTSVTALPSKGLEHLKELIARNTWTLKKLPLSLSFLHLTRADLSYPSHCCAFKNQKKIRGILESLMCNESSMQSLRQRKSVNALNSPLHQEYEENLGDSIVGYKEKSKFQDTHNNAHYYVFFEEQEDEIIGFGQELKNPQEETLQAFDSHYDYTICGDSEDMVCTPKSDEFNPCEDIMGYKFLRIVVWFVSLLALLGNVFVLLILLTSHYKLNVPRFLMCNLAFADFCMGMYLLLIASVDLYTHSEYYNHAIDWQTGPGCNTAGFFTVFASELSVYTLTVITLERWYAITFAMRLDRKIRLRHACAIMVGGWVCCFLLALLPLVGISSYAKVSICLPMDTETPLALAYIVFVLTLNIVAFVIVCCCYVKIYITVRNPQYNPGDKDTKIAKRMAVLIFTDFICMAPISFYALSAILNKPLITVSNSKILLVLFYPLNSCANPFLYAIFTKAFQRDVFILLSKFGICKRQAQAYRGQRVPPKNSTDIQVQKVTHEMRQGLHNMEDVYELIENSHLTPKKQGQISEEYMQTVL
How it was run: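 TSHR-HEK293 cells were plated and held 18 h at 37C/5% CO2, then given compound plus Ro20-1724 and stimulated with TSH at 1.5 ng/mL final. After 30 min at room temperature, cAMP was detected with cAMP-d2/anti-cAMP-cryptate (1 h) by fluorescence.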

[8] = qHTS assay to identify small molecule agonists of the estrogen receptor alpha (ER-alpha) signaling pathway in the presence of an antagonist - cell viability counter screen (AID 1259386);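 also: series mostly up to about 92 µM; cells exposed to compounds for 22 h at 37 °C before the viability read; nearly all actives have a fitted effect of over 30% in size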
How it was run: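 VM7Luc4E2 cells (endogenous full-length ER-alpha, 4×ERE-luciferase) were held 5 days in phenol red-free medium with 10% charcoal-stripped FBS, plated, then given 10.0nM ICI-182,780 and compounds at 15 concentrations for 22hr at 37C; viability read by CellTiter-Fluor fluorescence.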

[9] = target: Progesterone receptor (Homo sapiens) (UniProt P06401); experiment: qHTS assay to identify small molecule agonists of the progesterone receptor (PR) signaling pathway (AID 1346784; calls by dose curve; also: nearly all actives have a fitted effect of over 30% in size)
Progesterone receptor (Homo sapiens), sequence (P06401 whole entry, looked up): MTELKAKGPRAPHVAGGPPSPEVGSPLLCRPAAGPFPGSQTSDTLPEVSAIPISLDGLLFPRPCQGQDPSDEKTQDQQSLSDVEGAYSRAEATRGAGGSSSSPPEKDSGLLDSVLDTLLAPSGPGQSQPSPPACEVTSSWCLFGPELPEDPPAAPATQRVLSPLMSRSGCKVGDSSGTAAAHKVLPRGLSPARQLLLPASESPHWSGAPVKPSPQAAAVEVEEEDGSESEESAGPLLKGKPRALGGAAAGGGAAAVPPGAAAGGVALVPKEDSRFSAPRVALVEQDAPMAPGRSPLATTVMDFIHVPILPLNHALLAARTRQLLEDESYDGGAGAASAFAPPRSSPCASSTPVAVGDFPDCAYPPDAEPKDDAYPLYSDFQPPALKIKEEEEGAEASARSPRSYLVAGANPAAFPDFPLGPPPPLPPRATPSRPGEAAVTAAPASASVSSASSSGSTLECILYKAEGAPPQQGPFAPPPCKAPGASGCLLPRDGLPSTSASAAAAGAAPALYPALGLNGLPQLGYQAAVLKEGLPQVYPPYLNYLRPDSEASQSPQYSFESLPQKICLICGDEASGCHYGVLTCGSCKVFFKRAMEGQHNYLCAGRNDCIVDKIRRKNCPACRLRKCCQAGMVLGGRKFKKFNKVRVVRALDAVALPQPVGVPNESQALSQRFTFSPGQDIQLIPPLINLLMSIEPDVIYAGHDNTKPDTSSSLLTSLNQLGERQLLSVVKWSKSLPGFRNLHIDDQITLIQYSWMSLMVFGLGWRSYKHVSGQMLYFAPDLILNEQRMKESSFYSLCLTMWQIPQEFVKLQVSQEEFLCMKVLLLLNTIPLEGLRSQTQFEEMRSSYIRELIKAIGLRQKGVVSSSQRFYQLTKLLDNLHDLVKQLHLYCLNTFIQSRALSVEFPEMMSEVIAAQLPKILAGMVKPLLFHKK
How it was run: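 PR-UAS-bla HEK 293T cells carrying a UAS-driven beta-lactamase reporter were seeded in medium with 2% charcoal-stripped FBS, preincubated 6 hr at 37C, then exposed to compounds in DMSO for 16 hr; agonism was read by LiveBLAzer B/G FRET fluorescence.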

[10] = qHTS assay to identify small molecule antagonists of the progesterone receptor (PR) signaling pathway - cell viability counter screen (AID 1346798); also: series mostly up to about 92 µM; nearly all actives have a fitted effect of over 50% in size
How it was run: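 PR-UAS-bla HEK293T cells in medium with 2% charcoal-stripped FBS were treated with compounds plus R5020 for 16 hr at 37C. Cell viability was then read by CellTiter-Glo luminescence after 30 min at room temperature in the same wells.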

[11] = qHTS assay to identify small molecule agonists of the progesterone receptor (PR) signaling pathway - cell viability counter screen (AID 1346799; calls by dose curve; also: nearly all actives have a fitted effect of over 45% in size)
How it was run: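 PR-UAS-bla HEK293T cells, 3,000 per well in medium with 2% charcoal-stripped FBS, were preincubated 6 hr at 37C, then exposed to compounds for 16 hr; viability was read as CellTiter-Glo luminescence after 30 min at room temperature.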

[12] = qHTS assay to identify small molecule antagonists of the TGF-beta/Smad signaling pathway - cell viability counter screen (AID 1346824); also: nearly all actives have a fitted effect of over 50% in size
How it was run: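 SBE-bla HEK 293T cells were plated overnight at 37 C, then given compounds in DMSO plus TGF-beta1 (added as 0.25 ng/mL solution) for 5 hr. After the bla read, CellTiter-Glo was added to the same wells and luminescence read after 30 min at room temperature.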

[13] = qHTS assay to identify small molecule agonists of the TGF-beta/Smad signaling pathway - cell viability counter screen (AID 1346829); also: top concentration of the series differs between compounds; nearly all actives have a fitted effect of over 45% in size
How it was run: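 Tox21 qHTS format: SBE-bla HEK 293T cells treated with DMSO-dissolved compounds for 5 hr; CellTiter-Glo luminescence after 30 min at room temperature.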

[14] = qHTS assay to identify small molecule agonists of the TGF-beta/Smad signaling pathway (AID 1346859; active = well fitted activation curve with a large enough effect in the signal ratio in the repeat runs, not every such curve was filed as active; the % refers to the signal ratio; also: series mostly up to about 77 µM)
How it was run: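 HEK 293T cells stably carrying a beta-lactamase reporter driven by the Smad binding element were seeded overnight, exposed to DMSO-dissolved compounds for 5 hr at 37 C, 5% CO2, then loaded with FRET substrate for 2 hr at room temperature.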

[15] = target: Thyrotropin-releasing hormone receptor (Homo sapiens) (UniProt P34981); experiment: qHTS assay to identify small molecule antagonists of the thyrotropin-releasing hormone receptor (TRHR) signaling pathway (AID 1346877; active = well fitted inhibition curve with a large enough effect in the repeat runs, not every such curve was filed as active; also: series mostly up to about 51 µM)
Thyrotropin-releasing hormone receptor (Homo sapiens), sequence (P34981 whole entry, looked up): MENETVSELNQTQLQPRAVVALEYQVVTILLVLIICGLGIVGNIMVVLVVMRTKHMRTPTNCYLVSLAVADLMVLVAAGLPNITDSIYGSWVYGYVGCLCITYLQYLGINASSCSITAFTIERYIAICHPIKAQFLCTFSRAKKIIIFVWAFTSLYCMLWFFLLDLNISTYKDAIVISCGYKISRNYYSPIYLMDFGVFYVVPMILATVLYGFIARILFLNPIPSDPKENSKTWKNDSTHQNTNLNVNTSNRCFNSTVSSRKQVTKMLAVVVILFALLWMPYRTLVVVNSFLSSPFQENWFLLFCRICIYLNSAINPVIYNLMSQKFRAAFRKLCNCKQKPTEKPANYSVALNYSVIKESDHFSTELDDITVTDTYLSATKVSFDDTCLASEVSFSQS
How it was run: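 TRHR-expressing HEK293 cells were seeded, cultured 18 h at 37 °C, then loaded with calcium dye for 2 h. Compounds were pre-incubated 5 min at room temperature before 1 nM TRH (final) was added, and kinetic fluorescence was recorded for 3 min.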

[16] = target: Thyrotropin-releasing hormone receptor (Homo sapiens) (UniProt P34981); experiment: qHTS assay to identify small molecule agonists of the thyrotropin-releasing hormone receptor (TRHR) signaling pathway (AID 1346891; calls by dose curve; also: series mostly up to about 58 µM)
How it was run: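 TRHR-expressing HEK293 cells were plated 18 h at 37 °C/5% CO2, loaded with calcium dye 2 h at 37 °C, then given compound in DMSO; fluorescence was read kinetically for 3 min at 1 s intervals.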

[17] = Human pregnane X receptor (PXR) small molecule agonists, qHTS cell viability counter screen (AID 1346977); also: nearly all actives have a fitted effect of over 50% in size
How it was run: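 PXR-Luc HepG2 cells in medium with 5% charcoal-stripped FBS were pre-incubated 5hr, then exposed to compounds for 24hr at 37C. Viability was read in the same wells by CellTiter-Fluor fluorescence, reagent added after 23hr with a 1hr incubation.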

[18] = Caspase-3/7 induction in HepG2 cells by small molecules, qHTS assay (AID 1346978); also: nearly all actives have a fitted effect of over 15% in size
How it was run: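 Wild-type HepG2 cells (2,000/well) were settled 5 h at 37 C, 5% CO2, then exposed to compounds in DMSO for 17 h. Caspase-3/7 activity was read by luminescence 30 min after adding Caspase-Glo 3/7 reagent at room temperature.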

[19] = Caspase-3/7 induction in CHO-K1 cells by small molecules, qHTS cell viability counter screen (AID 1346979); also: nearly all actives have a fitted effect of over 35% in size
How it was run: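 Wild-type CHO-K1 cells were seeded at 1,500 per well, rested 5hr at 37 C, then exposed to compounds in DMSO. After 16hr, CellTiter-Fluor reagent was added and fluorescence read 1hr later as the viability measure.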

[20] = target: Progesterone receptor (Homo sapiens) (UniProt P06401); experiment: qHTS assay to identify small molecule antagonists of the progesterone receptor (PR) signaling pathway (AID 1346795; active = well fitted inhibition curve with a large enough effect in the signal ratio in the repeat runs, not every such curve was filed as active; the % refers to the signal ratio)
How it was run: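 PR-UAS-bla HEK293T cells carrying a UAS-driven beta-lactamase reporter were plated in medium with 2% charcoal-stripped FBS and rested 6 hr at 37C. Compounds were added with 1 nM R5020 (final) for 16 hr, then FRET substrate loaded 2 hr at room temperature.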

Measured: Potency

CC1=CC[C@@H](C(C)(C)O)CC1
not listed: [20]
inactive: all other assays above

O=C(Cl)c1ccc(Cl)cc1Cl
not listed: [6] | [7] | [16] | [19]
inactive: all other assays above

CN1CCN(C)CC1
not listed: [11] | [15] | [16] | [20]
inactive: all other assays above

Clc1ccc2c(Cl)ccnc2c1
not listed: [15] | [16]
inactive: all other assays above

Brc1cc(Br)cc(Br)c1
not listed: [11] | [18]
inactive: all other assays above

COCCC(=O)OC
not listed: [10] | [20]
inactive: all other assays above

C=C1CC[C@H]2O[C@]2(C)CC[C@@H]2[C@@H]1CC2(C)C
not listed: [15] | [16] | [20]
inactive: all other assays above
